Casp6 inh: human caspase-6 inhibitors, primary screen, biochemical, VEID-R110 fluorescence, single point, set 2; hit rate 0.53% among 350,000; purified caspase-6, Z-VEID-R110 cleavage fluorescence; AID 686996, 2013; inhibition, % at 12.5 µM; P55212;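 active = mean inhibition across replicates at least about 35%, with every replicate also reaching that limit, limit read from the data; inconclusive = only one of the two criteria met; inactive = neither criterion met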;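 note: 0% = median of neutral control wells and 100% = no fluorescence left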
NSD2 inh: NSD2 histone methyltransferase inhibitors, primary screen, biochemical, AlphaScreen, single concentration, set 2 | Histone-lysine N-methyltransferase NSD2 (Homo sapiens), O96028 | NSD2 peptide methylation, 120 min | inhibition, % at 12.5 µM | hit rate 0.54% among 310,000 | AID 743445, 2014; in the data active = inhibition above about 50%
Glyco luc inh: increase of ERlucT glycosylation luciferase signal, primary screen, N-linked glycosylation inhibitor project, D54 ERlucT cells, luminescence, set 2; AID 588692, 2011; hit rate 0.23% among 360,000; reporter increase, % at 12.5 µM; D54 ERlucT glycosylation luciferase reporter, 24 h; percent of 100 nM tunicamycin response;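 active = mean luciferase reporter signal, scaled so untreated is 0 and the glycosylation-blocking control 100, at or above a set limit in every replicate; inconclusive = mean reaches the limit but not every replicate does; inactive = mean below the limit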;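 note: luciferase carries N-glycosylation sites so blocking glycosylation raises the light; 0% = median of neutral control wells and 100% = median of 100 nM tunicamycin wells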
Keap1 Nrf2 FP: Keap1-Nrf2 protein-protein interaction inhibitors, primary screen, biochemical, fluorescence polarization, single point | Kelch-like ECH-associated protein 1 (Homo sapiens), Q14145 | Keap1 Kelch-Nrf2 peptide fluorescence polarization, 1536-well | inhibition, % at 9.4 µM | hit rate 0.15% among 340,000 | AID 504523, 2011; in the data active = inhibition above about 12%; inconclusive = no clear call, values can overlap the other calls; inactive = below about 7.3%;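 note: human Keap1 Kelch domain with fluorescein labeled Nrf2 9mer peptide probe; 0% = neutral control wells and 100% = peptide positive control; higher means more block of Keap1 binding to Nrf2 peptide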
Target sequence (Q14145 whole entry, looked up, the tested form may be a part): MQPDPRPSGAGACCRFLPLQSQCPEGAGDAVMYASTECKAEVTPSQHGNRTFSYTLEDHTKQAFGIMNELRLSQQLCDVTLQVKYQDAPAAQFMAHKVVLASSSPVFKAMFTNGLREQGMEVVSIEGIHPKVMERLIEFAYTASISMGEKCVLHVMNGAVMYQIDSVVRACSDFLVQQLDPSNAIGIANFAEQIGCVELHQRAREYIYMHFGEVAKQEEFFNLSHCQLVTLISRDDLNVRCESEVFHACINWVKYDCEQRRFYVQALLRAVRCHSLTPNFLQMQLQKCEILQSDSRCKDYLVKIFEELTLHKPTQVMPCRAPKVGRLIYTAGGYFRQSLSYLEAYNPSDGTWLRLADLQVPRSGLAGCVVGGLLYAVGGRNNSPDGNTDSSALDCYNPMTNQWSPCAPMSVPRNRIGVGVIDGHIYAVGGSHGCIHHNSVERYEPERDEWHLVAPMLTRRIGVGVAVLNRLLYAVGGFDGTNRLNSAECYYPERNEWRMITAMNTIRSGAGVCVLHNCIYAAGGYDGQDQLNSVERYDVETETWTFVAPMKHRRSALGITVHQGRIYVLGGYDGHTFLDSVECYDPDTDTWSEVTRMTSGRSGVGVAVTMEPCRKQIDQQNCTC
HDAC3 inh: HDAC3 deacetylase inhibitors, primary screen, biochemical, fluorescence, cell-free homogeneous. inhibition, % at 8.3 µM. hit rate 0.15% among 320,000. Histone deacetylase 3 (Homo sapiens), O15379. recombinant HDAC3, fluorogenic peptide/trypsin coupled. AID 2718, 2010; in the data active = inhibition above about 26%, passing the limit was not always enough; inconclusive = no clear call, values can overlap the other calls
LANA DNA inh: inhibitors of KSHV C-LANA binding to DNA, primary screen, biochemical, fluorescence polarization, FAM-LBS DNA, MBP-C-LANA, single point | Kaposi's sarcoma herpesvirus LANA C-terminal domain (residues 932-1162) DNA binding | inhibition, % at 9 µM | hit rate 0.078% among 340,000 | AID 504423, 2011;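 active = highest replicate inhibition at or above 60% at 9 µM, even if other replicates fall short; inactive = all replicates below 60% inhibition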;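 note: 0% = neutral control wells and 100% = 4 µM acridine orange control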
* hit, by the source's call; ? = inconclusive; . = no result shown. Rows were chosen to be rich in hits. Some 1.1% of all compounds tested hit in one or more screens of this group.

SMILES | Casp6 inh | NSD2 inh | Glyco luc inh | Keap1 Nrf2 FP | HDAC3 inh | LANA DNA inh
CCCN1C[C@H](C)[C@@H](OC)CN(C)C(=O)c2cc(NC(=O)c3ccccc3F)ccc2OC[C@@H]1C | -0.5 | . | . | . | . | .
CCC(=O)N1CCCCN2[C@@H](CO)[C@H](c3ccc(/C=C/c4ccccc4)cc3)[C@@H]2C1 | 0.3 | . | . | . | . | .
COc1ccc(Br)cc1C1CC(=O)N2CN(Cc3ccccc3)CSC2=C1C#N (stereo unspecified) | 0.5 | . | -0.8 | -3.6 | 32.1* | 0.2
CCNC(=O)C[C@@H]1CC[C@H]2[C@H](COc3ccc(NC(=O)c4ccc5c(c4)OCO5)cc3C(=O)N2C)O1 | -0.5 | . | . | . | . | .
CC(C)(C)OC(=O)CN1C(=O)NC(Cc2c[nH]c3ccccc23)C1=O (stereo unspecified) | -1.7 | -0.6 | 0.1 | -3.9 | 3.2 | -2.4
O=C(O)CCCNc1cc(N2CCN(C(=O)c3ccco3)CC2)c2noc3c2c1C(=O)c1ccccc1-3 | 28.5 | 77.6* | 0.3 | -194.8 | 8.8 | -20.5
Cc1cccc(N2CCN(S(=O)(=O)c3ccc(-c4ccc(=O)[nH]n4)o3)CC2)c1C | 3.9 | -1.8 | 39.8* | -5.5 | 1.0 | -0.8
CC(C)(C)c1cc[n+](-c2[nH]c(=O)sc2/C=N/NC(=O)c2ccccc2[O-])cc1 | 29.8 | 4.8 | 0.1 | 1.9 | 11.0 | 18.9
Cc1cc(SCC(=O)c2ccccc2)nc(=O)[nH]1 | 13.8 | 2.1 | -1.6 | -2.5 | 45.1* | 1.0
CCCCNC(=O)c1cc(-c2ccc(F)cc2)on1 | . | -1.2 | 37.0* | -4.6 | -5.2 | -0.5
CO[C@H]1CN(C)C(=O)c2cc(NC(=O)c3ccccc3F)ccc2OC[C@@H](C)NC[C@@H]1C | -1.8 | . | . | . | . | .
CCOc1ccc(/C=C2\CCCc3c2nc2ccccc2c3C(=O)O)cc1OC | . | . | 0.2 | 113.7* | 5.0 | 147.7*
CC(=O)c1ccc(NC(=O)Nc2cccc(Cl)c2)cc1 | . | -5.9 | -6.7 | 4.1 | 3.4 | 0.0
CC1CCN(C(=O)COC(=O)c2ccc([N+](=O)[O-])o2)CC1 | 52.2* | 48.0 | -0.2 | -0.4 | 1.7 | 3.5
O=[N+]([O-])c1cc(F)c2cccnc2c1O | 92.4* | 11.5 | 6.7 | -8.9 | -0.4 | 1.2
O=C(COC(=O)c1ccc([N+](=O)[O-])o1)NC1CCCCC1 | 35.8* | 5.4 | -0.3 | 0.1 | 0.7 | 0.8
CCCNC(=O)N(C)C[C@H]1Oc2ncc(-c3ccc(F)cc3)cc2C(=O)N([C@@H](C)CO)C[C@H]1C | 1.7 | . | . | . | . | .
O=C(CN1C(=O)c2ccccc2C1=O)NC1CCS(=O)(=O)C1 (stereo unspecified) | -0.6 | -0.4 | -2.8 | . | . | .
C#CCOc1ccc(CNC[C@H]2O[C@@H](n3ccc(N)nc3=O)[C@H](O)[C@@H]2O)cc1 | 39.0* | . | 1.8 | . | . | .
O=C(CCS(=O)(=O)c1ccc(Br)cc1)Nc1cc(F)ccc1F | 58.8* | -2.3 | -6.3 | 2.8 | 0.1 | 2.0
O=C(CNC(=O)c1ccccc1)OCc1nnc(-c2ccc(Cl)cc2)o1 | 7.4 | -1.3 | 0.8 | -2.1 | -1.1 | -1.1
CCOC(=O)c1sc(C)c2c(=O)n(Cc3ccc(Cl)cc3)cnc12 | 49.9* | -2.9 | 1.2 | -3.3 | -3.1 | -0.1
C=CCNC(=O)COc1ccccc1C#N | 52.3* | -0.6 | 1.8 | -1.1 | 1.8 | 1.6
CCOC(=O)C1Nc2ccc(Br)cc2C2C=CCC12 (stereo unspecified) | 8.0 | 3.3 | -1.1 | -2.9 | -3.5 | 0.5
CC(=O)c1ccc(N2CCN(S(=O)(=O)c3ccc4c(c3)C(Cl)(Cl)C(=O)N4)CC2)cc1 | 9.7 | . | 11.0 | . | . | .
SMILES | Casp6 inh | NSD2 inh | Glyco luc inh | Keap1 Nrf2 FP | HDAC3 inh | LANA DNA inh
CC(=O)NC(NC(=S)Nc1ccccc1Br)C(Cl)(Cl)Cl (stereo unspecified) | -1.9 | -9.1 | 0.3 | -1.6 | 2.0 | 0.2
C[C@H](CO)N1C[C@H](C)[C@@H](CN(C)C(=O)Nc2ccc(C(F)(F)F)cc2)Oc2c(NC(=O)Nc3ccc(F)cc3)cccc2C1=O | 2.0 | . | . | . | . | .
COc1ccc(Cl)cc1NC(=O)c1ccc2c(SCC(=O)O)c3c(nc2c1)CCCC3 | 37.2* | . | 3.1 | -0.4 | 4.0 | 0.3
Cc1ccc(C(=O)NC(=C(Cl)Cl)S(=O)(=O)c2ccccc2)cc1 | 19.1 | 5.9 | ? | -6.1 | -9.1 | 1.9
CCC(=O)N(C1=C(NC(C)C)C(=O)c2ccccc2C1=O)C(C)C | 43.7* | 69.7* | 6.6 | 4.4 | 2.1 | 5.7
O=C(C[C@H]1CC[C@@H](NS(=O)(=O)c2ccc(F)cc2)[C@H](CO)O1)NCCc1ccncc1 | 0.9 | . | . | . | . | .
O=C(Nc1ncccc1O)c1ccc(Oc2ccccc2)cc1 | 1.9 | 7.8 | -0.9 | -3.4 | 56.3* | 0.4
COC(=O)NC(=C(Cl)Cl)S(=O)(=O)c1ccccc1 | . | 4.5 | 50.7* | -4.8 | -2.5 | 1.7
CC(C)N(C(=O)Nc1ccc2nsnc2c1)C(C)C | 99.6* | 104.0* | . | . | -4.9 | .
CCCCc1c(O)nc(SCC(=O)c2ccccc2)[nH]c1=O | . | -2.5 | 4.7 | -7.7 | 45.6* | 1.0
COc1ccc(N(CC(=O)NCc2ccco2)S(=O)(=O)c2ccc(C)cc2)cc1OC | 0.2 | -4.0 | -1.7 | 0.1 | -0.2 | -1.3
COCC(=O)N1C[C@@H](C)[C@H](OC)CN(C)C(=O)c2cc(NC(=O)c3ccccc3)ccc2OC[C@H]1C | 2.5 | . | . | . | . | .
CO[C@@H]1CN(C)C(=O)c2cc(NS(=O)(=O)c3ccc(C)cc3)ccc2OC[C@@H](C)N(C(=O)NC(C)C)C[C@@H]1C | -1.0 | . | . | . | . | .
C[C@H](CO)N1C[C@H](C)[C@@H](CN(C)C(=O)Nc2ccccc2)OCCCC[C@H](C)Oc2ccc(NS(=O)(=O)c3cn(C)cn3)cc2C1=O | 0.0 | . | . | . | . | .
Cc1ccc(C(=O)CSc2cc(C)[nH]c(=O)n2)cc1 | -3.1 | -1.1 | -18.8 | -3.7 | 34.3* | 0.3
Nc1nc(-c2ccccc2)cc(-c2ccccc2O)n1 | . | . | 34.6* | -3.9 | 0.5 | -0.4
COc1ccc(C(=O)CC(SCC(NC(C)=O)C(=O)O)c2ccc(Cl)cc2)cc1OC (stereo unspecified) | 4.6 | 6.4 | 33.2* | 1.7 | -4.5 | 0.8
COc1ccc(-c2csc(Nc3ccc(S(=O)(=O)Nc4cc(OC)nc(OC)n4)cc3)n2)cc1 | . | . | 1.0 | 1.8 | 6.7 | -0.4
Cc1cccc(NC2=C(NCCO)C(=O)c3ccccc3C2=O)c1 | 91.5* | 41.3 | 3.7 | -2.9 | -2.9 | 0.6

Bioassay records as filed in PubChem.
